TrxR1 inh: rat TrxR1 inhibition; recombinant rTrxR1, NADPH fluorescence consumption, selenite substrate; Potency, µM (series often up to 114 µM), for the others: at the top dose activity change, negative = inhibition, hits mostly inhibitors; 390,000 compounds, 1% hits; AID 588453; also: nearly all actives have a fitted effect of over 65% in size
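Rat TrxR1 (90 nM in the dispensed reagent) was pre-reduced with 400 uM NADPH for 5 min at room temperature, then incubated with compound for 15 min. After 400 uM selenite was added, NADPH fluorescence (Ex 340/Em 450 nm) was followed for 8 min.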
VDR inhibitor: blocks the human vitamin D receptor; P11473; VDR-SRC2-3 peptide fluorescence polarization, 2 h; Potency, µM, for inactives: max response, negative = inhibition, most hits filed as inhibitors; 400,000 compounds, 0.93% hits
Target sequence (P11473 whole entry, looked up): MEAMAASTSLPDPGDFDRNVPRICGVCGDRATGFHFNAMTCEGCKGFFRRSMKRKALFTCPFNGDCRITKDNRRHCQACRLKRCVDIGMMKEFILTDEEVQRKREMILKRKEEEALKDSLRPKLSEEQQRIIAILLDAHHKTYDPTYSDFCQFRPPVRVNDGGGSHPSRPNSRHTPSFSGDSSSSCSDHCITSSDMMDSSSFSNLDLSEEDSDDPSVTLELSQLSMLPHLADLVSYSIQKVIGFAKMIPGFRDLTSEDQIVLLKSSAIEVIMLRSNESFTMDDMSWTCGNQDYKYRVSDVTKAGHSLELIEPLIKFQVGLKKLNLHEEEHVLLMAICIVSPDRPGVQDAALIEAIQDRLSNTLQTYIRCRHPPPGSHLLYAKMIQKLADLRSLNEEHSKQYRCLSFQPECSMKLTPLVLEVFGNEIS
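Two reagent solutions held at 4 deg C in the dark were dispensed, compounds pinned at 23 nl, and the mixture incubated 2 h at room temperature. Read-out: fluorescence polarization of VDR–SRC2-3 peptide binding.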
TrxR1 substrate: is turned over as a substrate by rat TrxR1. Potency, µM (highest dose often 114 µM), for the others: top-dose activity change, negative = substrate turnover. 390,000 compounds, 0.01% hits. AID 588456. purified TrxR1 substrate turnover, NADPH consumption readout. O89049; also: nearly all actives have a fitted effect of over 50% in size
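Rat TrxR1, dispensed at 90 nM, was prereduced with 400 uM NADPH (final) for 5 min at ~22 deg C, then incubated with compound 15 min before 400 uM selenite. A first-read NADPH fluorescence drop versus no-compound background flagged substrates.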
GCN5L2 inh: inhibitors of human GCN5L2 histone acetyltransferase. Q92830. GCN5L2 HAT assay, ThioGlo1 CoA-SH fluorescence. Potency, µM (titrated, usually from 58.9 µM), without a hit: at the highest dose activity change, negative = inhibition, actives largely listed as inhibitors. 390,000 compounds, 0.21% hits. AID 504327
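Titration-based screen in which CoA formation is detected via maleimide probe ThioGlo1 (50uM) turning fluorescent on thiol reaction; substrates H3(1-25) 75uM and acetyl-CoA 70uM, GCN5L2 20nM, 20 min incubation at room temperature.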
GLS inh: inhibitors of human glutaminase (GLS); O94925; GLS enzymatic activity, qHTS titration; Potency, µM (series often up to 45.5 µM), without a hit: top-dose activity change, negative = inhibition, hits mostly inhibitors; 410,000 compounds, 0.21% hits
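hKGA in 45 mM KH2PO4 (pH 8.2), 0.02% Tween-20 with compound, then 1mM L-Glutamine (stock as added) plus glutamate oxidase/HRP/Amplex red coupling mix. Fluorescence read initially and after 30 min at RT; signal change reflects glutamate formation.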
Sfp inh: Sfp phosphopantetheinyl transferase inhibition; Q9F4F7; Biochemical Sfp PPTase activity, qHTS; Potency, µM, without a hit: largest response in the series, negative = inhibition, hits mostly inhibitors; 310,000 compounds, 3.5% hits; AID 1490;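 also: the enzyme is Sfp with the accession as filed and its product quenches rhodamine fluorescence; 0% = enzyme reaction without inhibitor and -100% = no enzyme wells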
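Reaction rates are the 30-min fluorescence difference (ex 525, em 598 nm) in wells containing 15 nM Sfp, 5 uM rhodamine-CoA and 12.5 uM BHQ-2-YbbR at pH 7.6 with 10 mM MgCl2.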
The depositor's hits bear a star; ? = inconclusive; · = no result shown; [ ] = remark or other dose. Compounds with a hit are over-represented: about 3.8% of the library has one in this group of screens. Calls follow the shape of the dose curve; as a rule, active = well fitted curve in the direction sought with a large enough effect; inconclusive = small, poorly fitted or top-dose-only effect, or another doubt; inactive = no such curve, though single readings can be large; an effect the other way counts as inactive or inconclusive. Unless noted, % is scaled to controls: 0 for no effect and ±100 for the full control effect; potency is read from the fitted curve at half-maximal effect.

SMILES	TrxR1 inh	VDR inhibitor	TrxR1 substrate	GCN5L2 inh	GLS inh	Sfp inh
Cc1cc(OCC(=O)N(C(C)C)C(C)C)ccc1Cl	-16.9%	2.9%	-14.7%	0.4%	-3.4%	2.2%
CCOC(=O)c1c(NC(=O)C2=C(C)NC(=S)NC2c2ccccc2C(F)(F)F)sc(C)c1C (stereo not drawn)	0.1%	-20.2%	11.2%	-2.2%	-13.9%	15.8µM*
CCCc1ccc(S(=O)(=O)N2CCN(Cc3ccco3)CC2)cc1	-21.5%	2.2%	-12.4%	-21.8%	20.3%	2.3%
CC(C)C1C(C#N)=C(N)SC(N)=C1C#N	-26.0%	4.0%	-3.2%	-26.4%	·	?
CCOc1ccc(-c2nnc(SCC(=O)Nc3ccc(C)cc3C)o2)cc1	5.3%	10.7%	-5.0%	0.7%	0.2%	·
Cc1cccc(NC(=O)Nc2cccs2)c1C	1.2%	0.6%	3.8%	-2.5%	0.8%	·
Cc1ccc(/C=C/C(=O)NCc2cccs2)cc1	-0.6%	-12.0%	-0.3%	-3.2%	12.0%	?
CSC1=C(C#N)C(=O)NC(c2ccccc2O)S1 (stereo not drawn)	?	-14.7%	-1.5%[57.1 µM]	-2.1%	-1.5%	?
COc1nc(N(C)C)nc(N(C#N)CCOC(C)=O)n1	9.9%	-10.8%	4.3%	-11.0%	4.2%	10.0%
CCSc1nc2ccccc2n1CCC(=O)O	7.8%	-5.4%	4.5%	-8.8%	1.8%	2.0%
CCN(c1ccccc1)S(=O)(=O)c1ccc(NC(=S)NC(=O)c2cccs2)cc1	?	9.1%	-14.8%	23.8%	1.1%	?
CC(C)(C)c1ccc(-c2nc(SCC(=O)Nc3ccccc3F)n3[nH]c(=O)cc3n2)cc1	11.7%[57.1 µM]	1.4%	3.2%[57.1 µM]	?	?	·
N#C/C(=C(/O)CCl)c1nc2c(s1)CCc1ccccc1-2	?	?	3.0%[57.1 µM]	-13.6%	-26.6%	56.2µM*
Cc1cccc(CNC(=O)CN2C(=O)CCn3nc(-c4cn(C)c5ccccc45)cc32)c1	14.0%[57.1 µM]	5.0%	-1.7%[57.1 µM]	-9.3%	-16.3%	·
CCOc1ccc(C(c2c(O)nc(SC)[nH]c2=O)c2c(O)nc(SC)[nH]c2=O)cc1	28.2µM*	?	-1.0%	·	15.6%	·
COc1ccc(C(=O)CC(Nc2ccc([N+](=O)[O-])cc2)c2ccc(OC)cc2)cc1 (stereo not drawn)	20.6%	-13.6%	2.1%	-5.0%	-9.7%	7.7%
CC1=NN(c2ccccc2)C(=O)/C1=C\c1ccc(Oc2ccc([N+](=O)[O-])cc2[N+](=O)[O-])cc1	3.98µM*	?	1.0%[57.1 µM]	0.1%	-10.3%	-6.3%
COc1ccc(NC(=O)c2oc3ccccc3c2NC(=O)c2ccco2)c(OC)c1	?	-4.0%	104.9%	?	-7.0%	25.1µM*
Cc1ccccc1OCCN1C(=O)C(=O)c2cccc(C)c21	-11.5%	50.1µM*	-8.6%	0.5%	-0.5%	-3.4%
Cc1cc(C)cc(N2C(=O)C=CC2=O)c1	1.12µM*	39.8µM*	-2.0%	·	-8.6%	·
O=C(COC(=O)C1=COCCO1)Nc1cccc(Oc2ccccc2)c1	-6.1%	7.5%	-9.2%	0.2%	-6.2%	0.9%
CC(=O)c1ccc(N2CCN(C(=O)C3CCC3)CC2)cc1	-11.1%	2.9%	-13.1%	-17.0%	4.6%	89.1µM*
Oc1ccc(C(=S)N2CCN(Cc3ccccc3)CC2)cc1	1.8%	50.1µM*	0.8%	-0.9%	17.9%	15.8µM*
CCN1/C(=C\C=C2\C(=O)N(C)C(=S)N2C)Sc2ccccc21	5.8%[57.1 µM]	-5.6%	-0.9%[57.1 µM]	-2.0%	?	39.8µM*
N#Cc1c(SCC(=O)Nc2nccs2)sc2c(O)cc(=O)[nH]c12	3.7%	24.6%	-1.0%	?	0.7%	39.8µM*
SMILES	TrxR1 inh	VDR inhibitor	TrxR1 substrate	GCN5L2 inh	GLS inh	Sfp inh
NC(N)=Nc1nc(-c2ccccc2)c2ccccc2n1	7.3%[57.1 µM]	7.0%	6.1%[57.1 µM]	1.8%	-2.1%	50.1µM*
Cc1noc(C)c1-c1nc(N(C)Cc2ccco2)c2ccccc2n1	·	28.2µM*	·	-12.4%	·	79.4µM*
CC(c1ccccc1)C1C(C#N)=C(N)SC(N)=C1C#N (stereo not drawn)	19.6%[57.1 µM]	-19.0%	16.1%[57.1 µM]	-5.7%	-1.5%	22.4µM*
O=C(c1ccccc1)N1CCN(C2C3CC4CC(C3)CC2C4)CC1 (stereo not drawn)	-14.1%	5.1%	0.1%	-3.8%	0.0%	-6.2%
S=C1SCN(Cc2ccccn2)CN1Cc1ccco1	-19.2%	?	4.1%	18.1%	4.8%	10µM*
Cc1c(N2C(=O)/C(=C\c3ccccc3O)SC2=S)c(=O)n(-c2ccccc2)n1C	11.3%	?	-8.3%	?	-5.0%	12.6µM*
CC(C)c1ccc(/C=C2\CC/C(=C\C=N\N(C)C)C2=O)cc1	4.6%[57.1 µM]	-0.9%	6.1%[57.1 µM]	-10.6%	2.6%	79.4µM*
COc1ccc(C(C[N+](=O)[O-])C2(c3ccc(OC)c(OC)c3)C(=O)c3ccccc3C2=O)cc1 (stereo not drawn)	?	31.6µM*	7.6%	-10.0%	7.4%	?
CCOC(=O)C(=Cc1ccc(-n2ccnc2)cc1)C(=O)OCC	20µM*	?	-1.3%	0.3%	-1.3%	-29.4%
O=c1c2oc3ccccc3c2[nH]c(=S)n1-c1ccccc1	?	-18.8%	-7.5%	-1.9%	-18.7%	50.1µM*
CC(=O)O/N=C/c1c(N2CCOCC2)n(C)c2ccccc12	2.2%	-11.2%	-5.4%	-10.7%	-3.3%	10.0%
Cc1c(CCCC(=O)O)sc(N)c1C(=O)c1cccc(C(F)(F)F)c1	-2.3%	89.1µM*	0.8%	·	-27.0%	·
CCn1c(-c2cccnc2)n[nH]c1=S	-8.1%	9.8%	11.4%	-13.0%	3.2%	89.1µM*
O=C(O)c1ccc[n+]([O-])c1	·	-2.1%	·	0.4%	4.3%	2.0%
Cc1ccc(-n2ncc(C(=O)N3CCN(c4cccc(C)c4)C(C)C3)c2C2CCN(C(=O)OC(C)(C)C)CC2)cc1 (stereo not drawn)	-7.7%	2.6%	-11.6%	-0.5%	-6.9%	·
CC1CCc2c(sc(N)c2C(N)=O)C1 (stereo not drawn)	6.0%[57.1 µM]	?	6.4%[57.1 µM]	1.1%	-6.4%	-82.7%
CC(C)(C)OC(=O)N1Cc2cc3ccccc3nc2C1	·	·	·	·	-0.9%	·
COc1ccc(C(c2c(N)[nH]c(=S)[nH]c2=O)c2c(N)[nH]c(=S)[nH]c2=O)cc1	?	-23.1%	-2.9%	-7.2%	11.2µM*	79.4µM*
O=C(COC(=O)c1ccc(S(=O)(=O)NCc2ccco2)cc1)Nc1ccccc1OC(F)F	-24.4%	-4.1%	-2.5%	-25.9%	3.4%	31.6µM*
COCCN=C1Sc2nc3cc(C)c(C)cc3cc2CN1Cc1cccs1	1.7%	8.4%	3.6%	-6.7%	8.0%	?

Source: PubChem BioAssay
